Compound activity (PubChem BioAssay)
KinaseGlo FLuc: counter-screen: inhibitors of Kinase-Glo firefly luciferase | Q27757 | Kinase-Glo luciferase, ATP luminescence, 8 min | Potency, µM (titrated, usually from 38.3 µM), without a hit: at the highest dose activity change, negative = inhibition, actives largely listed as inhibitors | hit rate 0.28% among 200,000 | AID 1379; further: on the % scale 0 is the no-effect control and ±100 the full control effect; nearly all actives have a fitted effect of over 60% in size
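Luminescence was the read-out, taken after 8-minute incubation at ambient temperature. Luciferase turned over luciferin with 10 uM ATP in imidazole pH 7.2 buffer containing KCl, MgCl2, Tween 20 and BSA.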
ELG1 genotox: inducers of genotoxicity in HEK293T ELG1-luciferase cells | HEK293T ELG1-luciferase reporter, luminescence, 16 h | Potency, µM (doses to about 46 µM), without a hit: at the top dose activity change, positive = activation, most hits filed as activators | hit rate 1.3% among 330,000; further: % of control where 0% means no effect; nearly all actives have a fitted effect of over 60% in size
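HEK293T cells expressing luciferase-tagged ELG1 were treated with compound or DMSO for 16 hr at 37°C. Luciferase activity was then read after 30 min with ONE-Glo at room temperature; rising signal flags genetic stress.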
FLuc counter: firefly luciferase modulation, counter-screen for miR-21 project; Potency, µM (titrated, usually from 57.5 µM), for inactives: top-dose activity change, negative = inhibition, usual class: inhibitors; purified FLuc, Km substrates, luminescence inhibition; P08659; hit rate 6.9% among 360,000;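 further: plate controls were vehicle for no effect and reference inhibitor for full effect; nearly all actives have a fitted effect of over 55% in size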
Target sequence (P08659 whole entry, looked up): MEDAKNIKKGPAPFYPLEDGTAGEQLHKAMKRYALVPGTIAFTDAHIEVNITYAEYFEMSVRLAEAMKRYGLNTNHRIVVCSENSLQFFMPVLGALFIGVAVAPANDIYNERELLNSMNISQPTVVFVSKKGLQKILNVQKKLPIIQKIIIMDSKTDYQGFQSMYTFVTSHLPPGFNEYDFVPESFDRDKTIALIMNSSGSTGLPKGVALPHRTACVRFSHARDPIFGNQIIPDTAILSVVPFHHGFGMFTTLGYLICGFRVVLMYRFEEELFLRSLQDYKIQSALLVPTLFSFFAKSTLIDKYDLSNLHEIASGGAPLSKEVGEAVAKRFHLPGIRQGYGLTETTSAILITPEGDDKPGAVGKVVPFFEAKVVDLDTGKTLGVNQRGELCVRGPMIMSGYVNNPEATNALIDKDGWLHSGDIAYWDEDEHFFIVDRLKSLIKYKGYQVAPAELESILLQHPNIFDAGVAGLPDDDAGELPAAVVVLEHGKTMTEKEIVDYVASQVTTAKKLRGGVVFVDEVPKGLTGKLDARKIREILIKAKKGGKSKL
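Purified P. pyralis luciferase, 10 nM final, with Km-level 10 uM D-luciferin and 10 uM ATP in 50 mM Tris acetate pH 7.5, 10 mM Mg acetate, 0.01% Tween-20, 0.05% BSA; 6-point qHTS titration about 60 µM downward; luminescence read.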
SMN2 splice enh: SMN2 splice variant enhancement | hit rate 2.8% among 210,000 | Potency, µM (titrated, usually from 46.1 µM), for the others: at the highest dose activity change, positive = activation, usual class: activators | HEK293 SMN2-luciferase splicing reporter, luminescence, 30-36 h; further: % of control where 0% means no effect; nearly all actives have a fitted effect of over 55% in size
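HEK293 cells carry an SMN2 […]–luciferase reporter in which exon 7 inclusion puts luciferase in frame. Cells were plated 10-12 h before compound addition, then incubated 30-36 h at 37C. ONE-Glo luminescence was read; sodium butyrate at 4.5 mM final served as control.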
NPC1 promoter act: NPC1 promoter activation; Huh7 NPC1 promoter luciferase reporter, 24 h; Potency, µM (series often up to 9.22 µM), for the others: at the highest dose activation, most hits filed as activators; hit rate 2.4% among 320,000; AID 485313; further: % of control where 0% means no effect; nearly all actives have a fitted effect of over 60% in size
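Stable NPC1-promoter luciferase Huh7 line; cpd (DMSO) 24 h, 37 °C, 5% CO2; Amplite luciferase reagent 10 min RT; luminescence readout. qHTS format.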
Rab9 prom act: activators of Rab9 promoter | Huh7 Rab9 promoter-luciferase reporter, luminescence, 24 h | Potency, µM (series often up to 9.22 µM), for the others: top-dose activation, negative = inhibition, most hits filed as activators | hit rate 2.8% among 320,000 | AID 485297; further: % of control where 0% means no effect; nearly all actives have a fitted effect of over 60% in size
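Luciferase signal after 10 min detection reagent at ambient indicates Rab9 promoter upregulation; stably transfected Huh7 cells were treated 24 h with compound in DMSO at 37 °C, 5% CO2.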
* marks the source's active call; other numbers are inactive results; [ ] = another dose, or the depositor's remark. The list is not random: actives were taken first. Their share in the collection is about 7.5%. The call rests on the fitted dose curve; in most records, active means well fitted curve in the direction sought with a large enough effect; inconclusive means small, poorly fitted or top-dose-only effect, or another doubt; inactive means no such curve, though single readings can be large; an effect the other way counts as inactive or inconclusive. Potency means the concentration at half of the fitted maximal effect.

Results for CN(C)S(=O)(=O)c1ccc(C(=O)OCC(=O)NCc2ccccc2)cc1 ?
KinaseGlo FLuc: -2%; ELG1 genotox: 5%; FLuc counter: 0%; SMN2 splice enh: -3%; NPC1 promoter act: -8%; Rab9 prom act: 2%

Results for N#C/C(=N\Nc1ccc(Cl)cc1)C(=N)N1CCCCC1 ?
KinaseGlo FLuc: -8%; ELG1 genotox: 5%; FLuc counter: 1.7µM*; SMN2 splice enh: inconclusive; NPC1 promoter act: 0.4µM*

How did Cc1nc(-c2cc(-c3ccc(Cl)cc3)no2)cs1 do in these assays?
ELG1 genotox: inconclusive; FLuc counter: 1.2µM*; NPC1 promoter act: 1.1µM*; Rab9 prom act: 0.56µM*

How did CCc1cc(C(=O)Nc2sc(C)c(CC)c2C#N)no1 do in these assays?
FLuc counter: 15µM*; SMN2 splice enh: 16%

Results for O=C(COc1ccc(Cl)cc1Br)NC1CC1 ?
ELG1 genotox: 10%; FLuc counter: 13µM*; NPC1 promoter act: inconclusive; Rab9 prom act: 28%

How did O=[N+]([O-])c1ccc(N/N=C/c2ccccc2O)cc1 do in these assays?
ELG1 genotox: inconclusive; FLuc counter: 15µM*; NPC1 promoter act: -7%; Rab9 prom act: 20%

How did C[C@@](Cc1ccccc1)(C(=O)O)N1C(=O)c2ccc(C(=O)O)cc2C1=O do in these assays?
FLuc counter: inconclusive; NPC1 promoter act: 1%; Rab9 prom act: 8%

What do the screens show for `NC(=O)c1ccccc1N/C=C/C(=O)c1ccco1`?
KinaseGlo FLuc: -19%; ELG1 genotox: 5.2µM*; FLuc counter: 9.5µM*; SMN2 splice enh: 11µM*; NPC1 promoter act: inconclusive; Rab9 prom act: 3.2µM*

Results for O=C(N/N=C/c1ccc(Cl)c([N+](=O)[O-])c1)c1cc(-c2ccccc2)nc2ccccc12 ?
KinaseGlo FLuc: 9%; ELG1 genotox: 26%; FLuc counter: inconclusive; SMN2 splice enh: -34%; NPC1 promoter act: -6%; Rab9 prom act: 1%

Results for CCN(CC)CCNC(=O)c1ccc(Cc2nc3ccccc3[nH]2)cc1 ?
KinaseGlo FLuc: 0%

What do the screens show for `COc1ccc(N=Nc2nc(-c3ccccc3)c(-c3ccccc3)[nH]2)cc1`?
KinaseGlo FLuc: -1%; ELG1 genotox: -8%; FLuc counter: 9.5µM*; SMN2 splice enh: 2%[1.84 µM]; NPC1 promoter act: 0%; Rab9 prom act: -4%

Results for O=C(O)C/C(=C\c1cccc(NC(=O)c2ccccc2Cl)c1)c1nc2ccccc2s1 ?
ELG1 genotox: 4%; FLuc counter: inconclusive; NPC1 promoter act: -2%; Rab9 prom act: 2%

What do the screens show for `CCn1c(CNC(=O)c2ccc(OC)cc2)nnc1SCC(=O)Nc1cccc(C)c1C`?
FLuc counter: 1%; SMN2 splice enh: -14%

How did NC(=O)COC(=O)c1ccc2noc(-c3ccccc3)c2c1 do in these assays?
ELG1 genotox: 14%; FLuc counter: -9%; NPC1 promoter act: 4µM*; Rab9 prom act: 29%

Results for CC(C)n1cc(NC(=O)COc2ccccc2Cl)cn1 ?
ELG1 genotox: 3%; FLuc counter: -4%; NPC1 promoter act: -4%; Rab9 prom act: 5%

How did O=C(Nc1nc(-c2ccccc2)cs1)c1ccc(N2CCOCC2)c([N+](=O)[O-])c1 do in these assays?
KinaseGlo FLuc: 4%; ELG1 genotox: -14%; FLuc counter: inconclusive; SMN2 splice enh: -105%; NPC1 promoter act: -27%; Rab9 prom act: -27%

Results for COc1cccc(C(=O)/C=C/c2ccc(SC)cc2)c1 ?
KinaseGlo FLuc: -25%; ELG1 genotox: 2%; FLuc counter: 3.4µM*; SMN2 splice enh: -22%; NPC1 promoter act: 0%; Rab9 prom act: -5%

What do the screens show for `CC(C)Cc1cc(C(=O)Nc2cc(Cl)ccc2Cl)no1`?
KinaseGlo FLuc: 1%; ELG1 genotox: 30%; FLuc counter: inconclusive; SMN2 splice enh: 6%; NPC1 promoter act: 16%; Rab9 prom act: 21%

How did COc1cccc(NC(=O)N2CCc3ccccc3C2)c1 do in these assays?
ELG1 genotox: inconclusive; FLuc counter: 17µM*; NPC1 promoter act: 4µM*; Rab9 prom act: 2.8µM*

How did COc1cc(/C=N/NC(=O)c2ccc(N(C)S(=O)(=O)c3ccccc3)cc2)cc(OC)c1OC do in these assays?
KinaseGlo FLuc: 0%; ELG1 genotox: -7%; FLuc counter: -2%; SMN2 splice enh: -9%; NPC1 promoter act: 0%; Rab9 prom act: -12%

How did CCOc1ccc(C2=NNC(c3cccs3)=Nc3ccc(OC)cc32)cc1 do in these assays?
KinaseGlo FLuc: -7%; ELG1 genotox: -3%; FLuc counter: 21µM*; SMN2 splice enh: 4%; NPC1 promoter act: -4%; Rab9 prom act: -1%

Results for Cc1cc(C)c2c(-n3cccc3)c(C(=O)NCc3cccc(F)c3)sc2n1 ?
FLuc counter: -3%

How did COCC(=O)N1CCC2(CCCN(c3ccc(-c4ccccc4)cc3)C2)CC1 do in these assays?
KinaseGlo FLuc: -3%; SMN2 splice enh: -35%

Results for NC(=O)c1cccc(N)c1 ?
KinaseGlo FLuc: 0%; SMN2 splice enh: 4%; NPC1 promoter act: 2%[46.1 µM]; Rab9 prom act: 2%[46.1 µM]

Results for O=C(c1ccccc1)N1N=C(c2ccccc2)CC1(O)C(F)(F)F (stereo not drawn) ?
ELG1 genotox: 0%; FLuc counter: 2%; NPC1 promoter act: 1%; Rab9 prom act: -3%

What do the screens show for `O=C(/C=C/c1cccs1)c1cc(Cl)ccc1O`?
KinaseGlo FLuc: -2%; ELG1 genotox: -3%; FLuc counter: inconclusive; SMN2 splice enh: 1%; NPC1 promoter act: 5%; Rab9 prom act: -2%

How did COc1ccc(-n2nc(C(=O)NCC(=O)N3CC(C)CC(C)C3)c3ccccc3c2=O)c(OC)c1 (stereo not drawn) do in these assays?
ELG1 genotox: 0%; FLuc counter: inconclusive; NPC1 promoter act: 1%; Rab9 prom act: -1%

Results for Cn1cccc1/C=N/NC(=O)Cc1cccs1 ?
ELG1 genotox: 3%; FLuc counter: -17%; NPC1 promoter act: 9%; Rab9 prom act: 14%

Results for O=C(CCc1ccccc1)Nc1ccccc1 ?
KinaseGlo FLuc: -2%; ELG1 genotox: 0%; FLuc counter: -3%; NPC1 promoter act: -4%; Rab9 prom act: 0%

Results for O=C(Nc1ccc2nc(-c3ccco3)[nH]c2c1)c1cccs1 ?
KinaseGlo FLuc: inconclusive; ELG1 genotox: 5%; FLuc counter: 2.7µM*; SMN2 splice enh: 11µM*; NPC1 promoter act: inconclusive; Rab9 prom act: 3.2µM*
